Among all 21,000 compounds or so, fewer than 10 showed an effect of 50% or more. Not all results are given here. Results with a measured potency or affinity are listed apart.

The test has as its system Acinetobacter baumannii. The settings on record: Concentration 300 ug.mL-1; ASSAY_TEST Inhibition of Bacterial Growth; detection method Absorption (OD600); MEDIA CAMHB; plate type 384well; NBS; CORNING #3640; time 18 hr.
In general, Inhibition refers to the drop in the measured response relative to a control, in per cent. Regarding `NS(=O)(=O)N1CCCNCC1`, the Inhibition came to 17.02%.
The result for `CCN(CC)C(=O)NCC[S+]([O-])C(C)(C)C` (stereo not given) reads 4.98%.
To `CN(CCc1ccc(Br)cc1)C(=O)CCCN` belongs 4.12%; to `CNC(=O)c1c(C)cccc1NCCCOC`, 4.81%.
The result for `COc1ccc(OCCCC(=O)NCCN(C)C)cc1` reads 9.28%.
Consider `COCCN1CCCN(C(=O)C(C)C)CC1`, for which the Inhibition is listed as -1.05%.
The result for `O=C1CN(C(=O)c2ccn(-c3ccccc3)n2)CCN1` reads 1.11%; that for `NC1CCN(CC(=O)N2CCOCC2)CC1`, 3.07%.
The result for `CC(O)(CN)C(F)(F)F` (stereo not given) reads -3.1%.
To `CC(N)CCNS(=O)(=O)c1ccccc1` (stereo not given) belongs 10.98%; to `NCC(=O)NCc1ccncc1`, 9.5%; to `O=C(Nc1cccc(CN2CCCC2=O)c1)C1CC1`, 1.2%.
On to `CC(C)CCNC(=O)CCn1cc(Br)ccc1=O`, for which the Inhibition is reported as 8.21%.
To `COc1ccc(C(=O)NCC2(C)COC2)c(F)c1F` belongs 4.61%; to `CO[C@@H]1CN[C@@H](c2nc(C)no2)C1`, -0.59%.
The result for `COCc1cccc(-c2nc(C3CCOC3)no2)n1` (stereo not given) reads 9.25%; that for `Cc1cc(=O)cc(C(=O)N2CCCC(C)(C#N)C2)o1` (stereo not given), 0.52%.
The result for `CN(CCCS(C)(=O)=O)CC1CCN(CCO)CC1` reads 0.5%.
Turning to `O=C(c1cncc(F)c1)N1CC(N2CCCCC2)C1`, the Inhibition is recorded as 2.2%.
The result for `CN(CC1CCOCC1)C(=O)NCc1ccco1` reads 4.16%; that for `Cn1ccnc1CN(Cc1ccc(CO)o1)C1CC1`, 10.44%.
The result for `Cc1nc(C(C)(C)N)sc1C` reads 11.05%.
The result for `Nc1nc(CCCNC(=O)Cc2ccsc2)cs1` reads 10.16%; that for `Cn1nnnc1SCc1cc(Cl)c2c(c1)OCCO2`, 3.66%.
Turning to `O=S(=O)(c1ccco1)N1CCOCc2ccccc21`, the Inhibition was determined as 6.19%.
For the compound `N#Cc1ccc(OCC(O)CN2CCSCC2)cc1` (stereo not given), the Inhibition is on record as 10.14%.
On to `Cc1cccc(C2NCCNC2=O)c1` (stereo not given), for which the Inhibition was found to be 12.66%.
As for `COCCN(Cc1cnn(C)c1)C(=O)C1CCNC1` (stereo not given), the Inhibition stood at 2.42%.
To `CN1CCN(C(C)(C)CNC(=O)Nc2cn[nH]c2)CC1` belongs -0.91%; to `O=C(NCCCOC(F)F)NCc1ccc(Br)o1`, 3.72%; to `O=C(NC1CCCOc2ccc(F)cc21)c1c[nH]nn1` (stereo not given), 8.95%.
To `COC(=O)CN1CCN(C(=O)N(C)C)CC1` belongs 20.07%; to `COc1ccc(SCC(=O)NC2CCN(C)CC2)cc1`, 2.47%.
The result for `COCCN(C)C[C@@H]1CN(C(=O)C2CCC2)C[C@@H]1CO` reads 6.32%; that for `CN(CCS(=O)(=O)c1ccc(Cl)cc1)CC(=O)N(C)C`, -3.7%.
As for `CSCC(=O)NC1CCCC1`, the Inhibition was determined as 5.49%.
As for `CCS(=O)(=O)NCCCNS(=O)(=O)c1ccc(C)cc1`, the Inhibition was 0.89%.
The result for `COc1ccc(Cl)cc1NC(=O)NC1CCS(=O)(=O)C1` (stereo not given) reads 6.86%.
To `O=C(Nc1ccc(NC(=O)C2CC2)nc1)c1ccsc1` belongs 12.11%; to `COCCOCC(=O)N(C)C(C)c1ccncn1` (stereo not given), 0.44%; to `CCN(C(=O)CN1CCNC(=O)C1)c1ccc(F)cc1`, 7.47%.
To `CNC[C@@H]1C[C@@H](O)CN1` belongs 4.99%; to `CC(C)c1noc(CN2CCSCC2)n1`, 17.17%; to `Cc1ccc(C(CN)N2CCOCC2)o1` (stereo not given), 1.38%.
Turning to `CCc1nc(CNCC2CCN(CCO)CC2)no1`, the Inhibition amounted to 11.72%.
`CCN(CC)C(C)CNC(=O)c1csc(NC(C)=O)n1` (stereo not given): the Inhibition stood at 5.75%.
To `COCC(=O)Nc1ccc(-n2cccn2)nc1` belongs -2.46%; to `CCC(C)(CO)NC(=O)c1sc(COC)nc1C` (stereo not given), 6.56%.
In the case of `CCC(N)C(=O)N1CCOCC1` (stereo not given), the Inhibition was 3.92%.
To `CC[C@H](N)C(=O)N1CC(Oc2c(C)cccc2C)C1` belongs 6.21%.
`O=C(NC1CCCOC1)c1ccc2c(c1)OCCO2` (stereo not given): the Inhibition is 9.3%.
To `CCCN1CCC(N2CCC(C(N)=O)CC2)CC1` belongs -0.38%.
To `NC1CCN(Cc2ccc(F)c(F)c2)CC1` belongs 10.51%.
To `COc1cn(-c2ccccc2)nc1C(=O)NCC(C)C` belongs 12.56%; to `c1cncc(N2CCCCC2)c1`, 8.5%; to `Cc1cc(CN)n(C)n1`, 8.01%.
For `Cc1nc(CC(=O)NCC(C)n2ccnc2)cs1` (stereo not given), the Inhibition is on record as 5.87%.
The result for `CCc1noc(C(C)NC(=O)c2cccnc2C)n1` (stereo not given) reads 6.44%.
For `COc1c(F)cccc1CN1C[C@H](O)[C@@H](N(C)C)C1`, the Inhibition came to 9.85%.
The result for `CC(C)(C)OC(=O)c1ncccc1N` reads 5.28%; that for `CCC(=O)c1ccc(CN)cc1`, 12.11%; that for `CSCC(=O)Nc1ccc(C(=O)NCC(F)(F)F)cc1`, 10.77%.
The result for `CC(=O)N1CCN(CCNC(=O)c2cc(Br)c[nH]2)CC1` reads 4.86%; that for `CNC(=O)C(C)(C)Oc1cccc(Cl)c1`, 6.59%; that for `O=C(C1CCC1)N(Cc1ccccn1)C1CC1`, 0.99%.
To `Cc1nccn1CC(=O)Nc1ccnn1C` belongs 1.95%; to `CN(C)c1cc(CN)ccn1`, 11.49%; to `CCn1nc(C)cc1C(=O)NCCCc1cccnc1`, 7.13%.
With `O=C1CC(C(=O)N2CCCC3(CCCCC3)C2)CCN1` (stereo not given), the Inhibition is recorded as 7.27%.
Consider `CCN(C)CCNC(=O)c1ccncc1I`, for which the Inhibition was 5.97%.
For `O=C(c1ccco1)N1C[C@H](O)[C@@H](N2CCCCC2)C1`, the Inhibition was found to be 9.48%.
`CNC(=O)c1cnc(OCC(F)(F)F)c(Cl)c1`: the Inhibition came out at 1.45%.
To `CC(=O)N(C1CC1)C(C)c1ccccn1` (stereo not given) belongs 3.11%; to `O=C1NCCCCC1NS(=O)(=O)N1CCOCC1` (stereo not given), 3.3%; to `CCn1cc(NC(=O)C(C)n2cccn2)cn1` (stereo not given), 0.68%.
The result for `CN(c1cccc(C(N)=O)c1)S(=O)(=O)c1ccccc1` reads 7.68%.
Take `COc1cccc(NC(=O)NCC2CCN(C)CC2)c1`: the Inhibition is reported as 9.08%.
As to `Cc1cnccc1CN`, the Inhibition stood at 5.52%.
The result for `CN(Cc1nc(-c2ccc(F)cc2)cs1)CC(O)CO` (stereo not given) reads 8.94%; that for `CC(C)CN1CC(CN)OC1=O` (stereo not given), 2.13%.
Turning to `O=C(CCN1CCc2[nH]cnc2C1)NCc1cccs1`, the Inhibition is on record as -3.55%.
For the compound `CCNS(=O)(=O)C1CCN(Cc2cc(F)cc(F)c2)C1` (stereo not given), the Inhibition is -0.23%.
To `C1CC(C2CCOC2)CCN1` (stereo not given) belongs 9.96%.
`CCS(=O)(=O)CCN(C)CCOc1cccc(C#N)c1`: the Inhibition is 3.26%.
The result for `CC(N)c1nc2ccccc2n1C` (stereo not given) reads -1.51%.

The values are drawn from ChEMBL document CHEMBL4513160, “CO-ADD screening of MMV (CH) - Small Polar Library”.
